This is an account of results in PubChem BioAssay (Tox21).

Unmarked numbers belong to inactive results. Records with an inconclusive call do not appear. Active and inactive are the calls of the source. Unless noted, the call rests on the fitted dose curve; in most records, active means well fitted curve in the direction sought with a large enough effect in the repeat runs; inconclusive means weak or mixed curves; inactive means no such curve, though single readings can be large; an effect the other way counts as inactive or inconclusive.

The target of test [1] is Luciferin 4-monooxygenase (Photinus pyralis) (UniProt P08659). In words: qHTS assay to identify small molecule inhibitors of firefly luciferase (AID 1224835). Further: nearly all actives have a fitted effect of over 25% in size. Summed up:
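Inhibition of purified Photinus luciferase is measured by luminescence. Substrate levels (D-luciferin, ATP) sit at their KM values. Each compound is tested in a concentration series.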
On the technique in general: Quantitative high-throughput screening tests each substance at several concentrations.

Test [2] can be described thus: qHTS assay to identify small molecule agonists of the constitutive androstane receptor (CAR) signaling pathway - cell viability counter screen (AID 1224836). Further: nearly all actives have a fitted effect of over 45% in size. Summed up: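 Multiplexed viability check: HepG2-CYP2B6-hCAR cells, 15-point compound dosing, 0.75 uM PK11195 final, 23 h at 37 C, CellTiter-Fluor fluorescence.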
A short description of test [3]: qHTS assay to identify small molecule antagonists of the constitutive androstane receptor (CAR) signaling pathway - cell viability counter screen (AID 1224837). Further: nearly all actives have a fitted effect of over 45% in size. An outline of the steps: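 HepG2 cells stably expressing hCAR and a CYP2B6-2.2kb reporter were plated and pre-incubated 4 hr at 37 C/5% CO2, then given compounds at 15 concentrations plus 50 nM CITCO (final). After 23 hr, viability was read by CellTiter-Fluor fluorescence.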

In test [4] the target is Nuclear receptor subfamily 1 group I member 3 (Homo sapiens) (UniProt Q14994). Description: qHTS assay to identify small molecule antagonists of the constitutive androstane receptor (CAR) signaling pathway (AID 1224838). Further: nearly all actives have a fitted effect of over 40% in size. An outline of the steps: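 HepG2 cells stably co-transfected with hCAR and a CYP2B6-2.2kb luciferase reporter were seeded 4 h before compound addition at 15 concentrations. Cells were stimulated with 50 nM CITCO (final) for 24 h at 37 C; luciferase luminescence was then read.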
Sequence of Nuclear receptor subfamily 1 group I member 3 (Homo sapiens) (Q14994 whole entry, looked up): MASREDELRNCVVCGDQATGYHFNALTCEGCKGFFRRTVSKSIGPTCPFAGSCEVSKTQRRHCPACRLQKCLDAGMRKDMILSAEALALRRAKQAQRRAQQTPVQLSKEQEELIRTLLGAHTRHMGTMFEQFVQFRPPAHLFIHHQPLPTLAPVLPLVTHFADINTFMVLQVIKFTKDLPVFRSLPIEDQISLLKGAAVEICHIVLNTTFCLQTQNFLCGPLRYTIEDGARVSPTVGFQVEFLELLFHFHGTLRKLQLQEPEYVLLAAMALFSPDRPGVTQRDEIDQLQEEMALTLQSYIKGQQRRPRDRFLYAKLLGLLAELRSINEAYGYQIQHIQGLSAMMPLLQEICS

The target is the same in test [5]. Description: qHTS assay to identify small molecule agonists of the constitutive androstane receptor (CAR) signaling pathway (AID 1224839). Further: nearly all actives have a fitted effect of over 15% in size. Further: potency means the concentration at half of the fitted maximal effect. Summed up:
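Using human hepatoma HepG2 cells engineered with hCAR and a CYP2B6-2.2kb reporter, 15-concentration compound series were incubated 24 h alongside PK11195 at 0.75 uM final, with luminescence quantified afterwards.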

Test [6] in a line: qHTS assay to identify small molecule antagonists of the estrogen related receptor signaling pathway with the pleiotropic PPARgamma coactivator (PGC) from Tox21 10K library - cell viability counter screen (AID 1224840; active means well fitted cell-killing curve with a large enough effect in the repeat runs, not every such curve was filed as active; further: nearly all actives have a fitted effect of over 40% in size). Summed up: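 PGC/ERR cells were seeded at 2,000 cells/well and left 6 hours at 37 C/5% CO2 before pin-tool addition of compounds in DMSO. After 17.5 hours at 37 C, CellTiter-Fluor was added and fluorescence read 30 minutes later.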

Test [7] deals with Thyrotropin receptor (Homo sapiens) (UniProt P16473). Description: qHTS assay to identify small molecule agonists of the thyroid stimulating hormone receptor (TSHR) signaling pathway (AID 1224843; calls by dose curve; further: nearly all actives have a fitted effect of over 45% in size). An outline of the steps: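 Screening of the Tox21 10K collection used HEK293 cells engineered with TSHR at 800 cells per well. After a 30-min room-temperature compound exposure, HTRF cAMP reagents were added and fluorescence recorded 1 h later.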
Sequence of Thyrotropin receptor (Homo sapiens) (P16473 whole entry, looked up): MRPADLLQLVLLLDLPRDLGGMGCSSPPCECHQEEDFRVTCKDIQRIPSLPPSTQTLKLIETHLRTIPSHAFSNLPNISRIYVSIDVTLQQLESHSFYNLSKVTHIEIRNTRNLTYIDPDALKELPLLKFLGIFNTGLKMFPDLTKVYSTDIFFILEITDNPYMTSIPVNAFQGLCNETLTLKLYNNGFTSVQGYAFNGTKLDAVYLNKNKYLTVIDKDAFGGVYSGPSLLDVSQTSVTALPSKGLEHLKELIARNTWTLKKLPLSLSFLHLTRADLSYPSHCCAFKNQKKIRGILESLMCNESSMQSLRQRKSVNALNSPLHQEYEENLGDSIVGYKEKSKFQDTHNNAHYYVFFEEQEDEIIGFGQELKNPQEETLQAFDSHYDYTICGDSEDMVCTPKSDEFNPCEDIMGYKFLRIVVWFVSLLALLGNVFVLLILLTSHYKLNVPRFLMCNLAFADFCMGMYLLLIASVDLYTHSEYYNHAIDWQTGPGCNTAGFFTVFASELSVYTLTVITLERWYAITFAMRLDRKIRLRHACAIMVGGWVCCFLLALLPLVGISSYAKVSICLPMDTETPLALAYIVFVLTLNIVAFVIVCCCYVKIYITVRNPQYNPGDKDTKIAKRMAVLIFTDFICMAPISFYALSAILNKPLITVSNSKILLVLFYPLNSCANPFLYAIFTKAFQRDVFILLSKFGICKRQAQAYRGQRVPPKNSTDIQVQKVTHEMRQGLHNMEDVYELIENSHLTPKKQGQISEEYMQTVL

Test [8] is described as follows: qHTS assay to identify small molecule agonists of the hypoxia (HIF-1) signaling pathway - cell viability counter screen (AID 1224844; calls by dose curve; further: nearly all actives have a fitted effect of over 50% in size). An outline of the steps: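 HRE-bla ME-180 cells in medium with 0.5% dialyzed FBS were preincubated 5 hrs at 37C, exposed to compounds for 17 hrs, then viability was read as CellTiter-Glo luminescence after 30 min at room temperature, in the reporter wells.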

Test [9] can be described thus: qHTS assay to identify small molecule agonists of H2AX (AID 1224845; active means well fitted activation curve with a large enough effect in the signal ratio in the repeat runs, not every such curve was filed as active; the % refers to the signal ratio). An outline of the steps:
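Phospho-H2AX Ser139 measured by HTRF (ex 320 nm; em 665 and 620 nm) after 24 hr antibody incubation. Compounds, 15 concentrations, 0.76% DMSO, were applied to CHO-K1 cells for 3hr at 37C before lysis.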

A short description of test [10]: qHTS assay to identify small molecule agonists of the hypoxia (HIF-1) signaling pathway (AID 1224846; active means well fitted activation curve with a large enough effect in the signal ratio in the repeat runs, not every such curve was filed as active; the % refers to the signal ratio). An outline of the steps: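 HRE-bla ME-180 cells (beta-lactamase reporter under hypoxia response element) were plated at 2,000 cells/well in medium with 0.5% dialyzed FBS, rested 5 hrs, then given compounds in DMSO for 17 hrs at 37C, 5% CO2. Reporter induction was read with CCF4-AM FRET substrate.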

A short description of test [11]: qHTS RealTime-Glo MT Cell Viability Assay in HepG2 cells - 24 hour (AID 1224867). Further: nearly all actives have a fitted effect of over 50% in size. An outline of the steps:
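qHTS, HepG2, 600 cells/well, RealTime-Glo (NanoLuc + prosubstrate) added with cells; 5 h preincubation; DMSO compound addition; 37 C; luminescence at 0/8/16/24/32/40 h.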

The nature of test [12]: qHTS RealTime-Glo MT Cell Viability Assay in HEK293 cells - 32 hour (AID 1224868). Further: top concentration of the series differs between compounds; nearly all actives have a fitted effect of over 50% in size. An outline of the steps: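 Assay medium contained NanoLuc luciferase plus cell-permeant prosubstrate, added with HEK293 cells at 600 cells/well. After 5 h at 37 C/5% CO2 compounds were added; plates stayed at 37 C for 40 h with serial luminescence reads.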
Test [13] can be described thus: A CellTox Green Cytotoxicity Assay to monitor cytotoxicity in HEK293 cells - 0 hour (AID 1224869). Further: nearly all actives have a fitted effect of over 50% in size. An outline of the steps:
(§1)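 HEK293 cells premixed with CellTox Green dye were seeded at 600 cells/well and left 5 h at 37 C/5% CO2 before pin transfer of 23 nL compound in DMSO. Fluorescence from dye bound to dead-cell DNA was read during 40 h treatment.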

A short description of test [14]: qHTS RealTime-Glo MT Cell Viability Assay in HepG2 cells - 40 hour (AID 1224870). Further: nearly all actives have a fitted effect of over 50% in size. An outline of the steps:
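Real-time viability: cells seeded at 600 per well together with NanoLuc and cell-permeant prosubstrate, compounds added after 5 h incubation. Luminescence tracked at 0, 8, 16, 24, 32 and 40 h of exposure.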

The nature of test [15]: A CellTox Green Cytotoxicity Assay to monitor cytotoxicity in HEK293 cells - 40 hour (AID 1224871). Further: nearly all actives have a fitted effect of over 45% in size. Summed up:
as §1

The nature of test [16]: qHTS assay to identify small molecule agonists of H2AX - cell viability counter screen (AID 1224847; calls by dose curve; further: nearly all actives have a fitted effect of over 30% in size; further: potency means the concentration at half of the fitted maximal effect;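 on activity change, negative = cytotoxicity: wild-type CHO-K1 cells; top concentration of the series differs between compounds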). Summed up:
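After overnight plating of 1000 CHO-K1 cells per well, a 15-concentration compound series was applied for 3 hr at 37C. Luminescence from CellTiter-Glo, read following 30 min at room temperature, reflected cell viability.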

Test [17] is described as follows: qHTS assay to identify small molecule agonists of the estrogen related receptor (ERR) signaling pathway from Tox21 library (AID 1224849; calls by dose curve; further: nearly all actives have a fitted effect of over 15% in size). The following applies: ERR reporter cell line, ONE-Glo luciferase, 18 h; at 92.4 µM (top of the series) unless noted. An outline of the steps:
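ERR reporter cell line (NTP) seeded, rested 6 h at 37 C/5% CO2, then pinned with Tox21 compounds in DMSO. After 18 h at 37 C, ONE-Glo luciferase luminescence was read following 30 min at room temperature.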
On the % scale 0 is the no-effect control and ±100 the full control effect.

Sequence of Luciferin 4-monooxygenase (Photinus pyralis) (P08659 whole entry, looked up): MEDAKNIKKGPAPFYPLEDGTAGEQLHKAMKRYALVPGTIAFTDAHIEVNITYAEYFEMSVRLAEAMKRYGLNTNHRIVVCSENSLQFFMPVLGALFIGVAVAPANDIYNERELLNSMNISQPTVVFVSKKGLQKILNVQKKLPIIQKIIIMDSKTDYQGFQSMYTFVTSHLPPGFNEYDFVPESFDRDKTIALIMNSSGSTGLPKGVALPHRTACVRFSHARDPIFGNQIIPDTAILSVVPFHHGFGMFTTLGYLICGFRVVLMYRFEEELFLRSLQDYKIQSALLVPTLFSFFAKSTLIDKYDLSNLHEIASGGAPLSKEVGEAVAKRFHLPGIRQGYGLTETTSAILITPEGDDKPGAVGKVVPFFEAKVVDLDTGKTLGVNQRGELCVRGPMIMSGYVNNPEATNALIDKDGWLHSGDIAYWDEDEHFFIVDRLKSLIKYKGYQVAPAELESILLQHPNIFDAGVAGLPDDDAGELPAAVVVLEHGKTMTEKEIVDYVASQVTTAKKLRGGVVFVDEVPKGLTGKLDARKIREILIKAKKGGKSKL

In the case of `O=CC1CC1`, the Potency entry in [1], in test [2], in [3], in [4], in test [5] and in test [6] was “inactive” throughout. Further, the Potency entry in test [7], in test [8], in test [9], in test [11], in test [12] and in test [13] was “inactive” in each case. In addition, the Potency result in test [14] and in test [15] was “inactive” throughout. The call in test [10] was inactive.

Regarding `C=C(C)C(=O)OCCC[Si](Cl)(Cl)Cl`, the Potency result in test [1], in test [2], in [3], in test [4], in test [5] and in test [6] was “inactive” in each case. Besides, the Potency entry in test [7], in [8], in [9], in test [11], in test [12] and in test [13] was “inactive” in each case. Moreover, the Potency entry in test [14] was “inactive”. The result in [10] was inactive.

Consider `CCCCCCCCCCCC(=O)N(CC)CC`, for which the Potency entry in [1], in test [2], in [3], in test [4], in test [6] and in test [7] was “inactive” each time. Further, the Potency entry in test [9], in [11], in test [12] and in test [13] was “inactive” each time. The Potency in test [5] was 54.5 µM (active).

`CC(=O)c1ccccc1N`: the Potency result in [1], in [2], in test [3], in test [4], in test [5] and in [6] was “inactive” throughout. Also, the Potency result in test [7], in test [8], in [9], in test [16], in test [11] and in [13] was “inactive” throughout. Moreover, the Potency entry in [15] is “inactive”. Also, in [10], the molecule was called inactive.

Regarding `C/C=C/C(=O)C1=C(C)CCCC1(C)C`, the Potency entry in test [1], in test [2], in [3], in test [4], in test [5] and in [6] was “inactive” throughout. In addition, the Potency result in [7], in test [9], in [16], in [11], in test [13] and in test [14] was “inactive” each time. For the same molecule, the molecule was called inactive in [10]. The activity change, positive = activation in [17] was -5.63%.

As to `CC(C)=C1CC[C@@H](C)CC1=O`, the Potency result in test [1], in [2], in [3], in test [4], in test [5] and in [6] was “inactive” in each case. In addition, the Potency entry in [7], in test [8], in [9], in test [16], in [11] and in test [12] was “inactive” throughout. Besides, the Potency result in test [13] and in test [15] was “inactive” throughout. The molecule was classed as inactive in test [10].

For the molecule `CCC(=O)OCCc1ccccc1`, the Potency entry in [1], in test [2], in test [3], in test [4], in test [5] and in test [6] was “inactive” throughout. Besides, the Potency entry in test [8], in test [9], in test [16], in [11], in test [12] and in test [13] was “inactive” in each case. In addition, the Potency result in test [14] and in [15] was “inactive” in each case. For the same molecule, in test [10], the outcome was inactive.

Consider `Nc1ncnc2c1ncn2[C@@H]1O[C@H](COP(=O)(O)O)[C@@H](O)[C@H]1O`, for which the Potency result in test [1], in [2], in test [3], in [4], in test [5] and in test [6] was “inactive” each time. The Potency result in test [7], in test [8], in test [9], in test [16], in test [12] and in [13] was “inactive” throughout. Besides, the Potency entry in [15] is “inactive”.

On to `COc1cc(C(C)C)c2c(c1)S(=O)(=O)N(COc1cc(=O)n3cccc(OCCN4CCCCC4)c3n1)C2=O`, for which the activity change, negative = inhibition in test [1] is -3.11% [at 23.6 µM]. Also, the viability change, negative = cytotoxic in [2] was -20.4% [at 19 µM]; in test [6] it was -15.4% [at 19 µM]. The activity change, negative = cytotoxicity in test [3] is -19.6% [at 19 µM]; in test [8] it was -17% [at 15.8 µM]; in test [11], -8.66% [at 15.8 µM]. Further, the activity, negative = inhibition in [4] was -19.4% [at 19 µM]. Moreover, the activation was -2.29% [at 19 µM] in test [5] and -0.216% [at 19 µM] in [7]. The Potency in [16] is 24 µM (active). In test [13], the cytotoxicity was -2.82% [at 15.8 µM].
